# Results taken from PubChem BioAssay (NCI).
# This is part of a sample that, as a whole, favours compounds with a hit. Of some 83,000 tested, about 20% had one in any assay.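 Negative percent growth values reflect cell death: -40 means 40% of the cells present at the start died, and -100 means all died.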 Values without a mark were called inactive. Active and inactive are the calls of the source. How the source made its calls: active means growth percent below 10; inactive means the rest.
# Legend:
# Assay in all cases: NCI-60 one-dose screen, 48 h (100 = growth as untreated, 0 = no growth, -100 = all killed)
# Conditions in all cases: 10 µM unless noted
# T-47D breast = test system: T-47D breast
# BT-549 breast = test system: BT-549 breast
# MDA-MB-435 melanoma = test system: MDA-MB-435 melanoma
# SW-620 colon = test system: SW-620 colon
# MCF7 breast = test system: MCF7 breast
# HCT-116 colon = test system: HCT-116 colon
# HCC-2998 colon = test system: HCC-2998 colon
# KM12 colon = test system: KM12 colon
SMILES,growth (T-47D breast),growth (BT-549 breast),growth (MDA-MB-435 melanoma),growth (SW-620 colon),growth (MCF7 breast),growth (HCT-116 colon),growth (HCC-2998 colon),growth (KM12 colon)
COc1ccc(C2CC(n3ccnc3)c3cc(OC)c(OC)c(OC)c32)cc1O (centres undefined),94.3%,90.4%,5% (active),62.5%,44.8%,81.1%,99.2%,50.6%
CC(C)CCC[C@@H](C)[C@H]1CC[C@H]2[C@@H]3CC=C4c5sc(Nc6cc(C(F)(F)F)cc(C(F)(F)F)c6)nc5CC[C@]4(C)[C@H]3CC[C@]12C,95.7%,98.9%,104%,100%,107%,99.3%,101%,102%
Cc1oc(-c2ccc(Cl)cc2)nc1C1=NN(C(=O)c2ccncc2)C(c2ccccc2)C1 (centres undefined),97%,89.7%,95.9%,95.2%,94%,93.8%,102%,90.6%
Nc1c(C(=O)Nc2cccc3ncccc23)sc2nc3c(cc12)CN(Cc1ccccc1)CC3,41.3%,71.5%,22.1%,83.7%,53.1%,74.2%,93.5%,86.7%
COc1ccc2c(c1)c(-c1nc(-c3ccc4ccccc4c3)cs1)cn2C,58%,89%,70.1%,73.4%,30.8%,87.9%,99.5%,67.4%
CC12OC(CC(O)C1O)n1c3ccccc3c3c4c(c5c6ccccc6n2c5c31)C(=O)N(CCN1CCCC1)C4=O (centres undefined),21.9%,52.9%,30.4%,13.9%,2.15% (active),13.4%,13.3%,27.9%
COc1ccc(Cl)cc1Nc1nc(C(F)(F)F)ccc1C(=O)N/N=C/c1ccc([N+](=O)[O-])cc1,7.15% (active),18.6%,15.9%,5.81% (active),-8.58% (active),11.3%,-27.8% (active),-3.54% (active)
C=C(C)[C@@H]1CC[C@]2(C)[C@H](C=CC3=C4C[C@@](C)(CO)CC[C@]4(C)CC[C@]32C)[C@@]1(C)CCCN,-43.7% (active),80%,-96.8% (active),-80.8% (active),-78.5% (active),-86.5% (active),-92% (active),-71.7% (active)
O=C(O)c1cn(C2CC2)c2cc(N3CCN(C(=O)N4CCOCC4)CC3)c(F)cc2c1=O,110%,95.7%,105%,112%,103%,110%,107%,104%
COc1ccc(C/C(C)=C(\c2ccc(Cl)cc2)c2ccc(OCCN3CCCC3)cc2)cc1,56.6%,85.5%,89.4%,75.2%,35.7%,78.9%,75.6%,72.1%
Cc1cc(=O)n(C(=S)Nc2ccc(Cl)cc2)c2cc(O)ccc12,85.4%,119%,105%,110%,98.7%,96%,100%,102%
CC1=C2[C@@H](CC1)[C@]1(C)O[C@@](C3CCNCC3)(C[C@H]1OC(=O)CO)[C@H]2OC(=O)/C=C/c1ccccc1,62.6%,81.7%,88.6%,93.6%,74.2%,74.5%,99%,97.6%
O=C(c1ccc(Br)cc1)C(Br)C(c1ccc(Cl)cc1)C(c1ccccc1)[N+](=O)[O-] (centres undefined),76.9%,105%,95.9%,96.4%,84.5%,76.2%,125%,92.7%
O=S(Nc1ccccc1)c1ccc(Cl)cc1 (centres undefined),90.7%,110%,90.4%,86.8%,101%,92.1%,95.4%,109%
COc1cc(/C=N/NC(=O)c2ccc(-n3cc(-c4ccccc4)nn3)cc2)cc(OC)c1OC,59.8%,53.8%,33.1%,64.8%,14.1%,89.5%,84.3%,53.1%
CCOC(=O)c1c(C)nc2ccccc2c1/C=C/c1ccc(F)cc1,23.4%,73.6%,78.7%,85.5%,23.3%,56.2%,81.1%,72.5%
N=C(N)c1ccc(OCCSCCOc2ccc(C(=N)N)cc2)cc1,50.5%,11.1%,79.9%,87.6%,58.1%,68.4%,79.7%,62.2%
CCN1C2CCC1/C(=C\c1ccccc1)C(=O)/C2=C/c1ccccc1,56.9%,48.6%,30.7%,42.4%,25.2%,15.6%,80.1%,20.6%
O=Nc1ccc(NC(=O)Nc2ccc([N+](=O)[O-])cc2)cc1,78.9%,98.3%,96.5%,97.4%,94%,86.5%,104%,90.7%
CCn1cc(C(=O)N/N=C/c2cccc(F)c2)c(=O)c2cc(F)c(N3CCNC(C)C3)c(F)c21 (centres undefined),72.3%,82.9%,-74.7% (active),-84.6% (active),-83.5% (active),71.2%,-80.6% (active),-26.8% (active)
COc1cc(/C=C2\C(=O)N(CCCOc3cc(O)c4c(=O)cc(-c5ccccc5)oc4c3)c3ccccc32)cc(OC)c1O,44.6%,49.7%,-35.1% (active),38.4%,48.9%,63.7%,82.9%,62.2%
CC(C)Cc1nc(Nc2ccccc2)[nH]c(=O)c1C#N,40.8%,39%,70.6%,70.3%,53.4%,54.7%,38.1%,50.6%
Nc1nc(C(=O)N/N=C/c2ccc(F)cc2)nn1-c1ccc(S(N)(=O)=O)cc1,99.3%,114%,100%,99.2%,98.8%,101%,107%,96.7%
c1ccc(-c2c(-c3ccccc3)[n+](Cc3ccc4ccccc4c3)cn2Cc2ccc3ccccc3c2)cc1,-74.3% (active),-82% (active),-91.3% (active),-79.8% (active),-83.8% (active),-87.5% (active),-93.3% (active),-80.2% (active)
CCCCCc1ccc(S(=O)(=O)Nc2ccc3nc(N)oc3c2)cc1,36.1%,61.9%,50.3%,76.8%,31.8%,43%,98.5%,64.1%
O=C1/C(=C/c2ccccn2)SC(=S)N1N1CCOCC1,99.4%,99.9%,103%,97.6%,87.4%,104%,97.7%,103%
COCCn1cc(-c2csc(-c3c[nH]c4ccccc34)n2)c2cccnc21,3.06% (active),21.8%,2.9% (active),30.7%,9.88% (active),16.6%,42.1%,15.6%
O=S(=O)(Nc1cc(Sc2nc3ccccc3s2)c(O)c2ccccc12)c1ccc2ccccc2c1,79.5%,105%,95.4%,108%,81.7%,90.6%,109%,92.6%
